FLuc modulator: qHTS profiling assay for firefly luciferase inhibitor/activator using purifed enzyme and Km concentrations of substrates (counterscreen for miR-21 project). purified FLuc, Km substrates, luminescence inhibition. Potency, µM (series often up to 57.5 µM), hits mostly inhibitors. 360,000 compounds, 6.9% hits. AID 588342, 2011; further: nearly all actives have a fitted effect of over 55% in size
Target sequence (P08659 whole entry, looked up): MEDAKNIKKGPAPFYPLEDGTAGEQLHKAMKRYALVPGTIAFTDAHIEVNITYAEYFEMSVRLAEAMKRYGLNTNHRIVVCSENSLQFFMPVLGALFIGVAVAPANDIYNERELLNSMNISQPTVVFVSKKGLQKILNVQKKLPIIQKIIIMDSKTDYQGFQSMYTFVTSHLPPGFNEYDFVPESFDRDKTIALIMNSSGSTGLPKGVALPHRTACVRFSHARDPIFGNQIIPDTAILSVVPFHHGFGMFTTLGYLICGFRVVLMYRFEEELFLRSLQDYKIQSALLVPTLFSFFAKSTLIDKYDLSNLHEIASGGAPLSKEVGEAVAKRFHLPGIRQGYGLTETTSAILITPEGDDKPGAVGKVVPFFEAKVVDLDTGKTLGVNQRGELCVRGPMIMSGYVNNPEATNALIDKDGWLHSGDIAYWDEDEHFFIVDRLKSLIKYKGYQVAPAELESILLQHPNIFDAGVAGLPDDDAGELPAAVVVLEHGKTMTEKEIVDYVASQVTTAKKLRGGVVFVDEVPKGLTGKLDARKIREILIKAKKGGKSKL
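Biochemical qHTS of compounds, final roughly 60 µM downward over six points, against 10 nM purified firefly luciferase using Km concentrations of substrates (10 uM D-luciferin, 10 uM ATP) in Tris acetate pH 7.5 buffer; luminescence output.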
SMN2 splice enh: qHTS Assay for Enhancers of SMN2 Splice Variant Expression; HEK293 SMN2-luciferase splicing reporter, luminescence, 30-36 h; Potency, µM (doses to about 46.1 µM), usual class: activators; 210,000 compounds, 2.8% hits; further: nearly all actives have a fitted effect of over 55% in size
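HEK293 cells carry an SMN2 […]–luciferase reporter in which exon 7 inclusion puts luciferase in frame. Cells were plated 10-12 h before compound addition, then incubated 30-36 h at 37C. ONE-Glo luminescence was read; sodium butyrate at 4.5 mM final served as control.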
KinaseGlo FLuc: Counterscreen for Luciferase (Kinase-Glo TM) Inhibition; Kinase-Glo luciferase, ATP luminescence, 8 min; Potency, µM (highest dose often 38.3 µM), most hits filed as inhibitors; 200,000 compounds, 0.28% hits; AID 1379, 2008; further: nearly all actives have a fitted effect of over 60% in size
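Light output from Kinase-Glo luciferase with luciferin and 10 uM ATP in 50 mM imidazole pH 7.2, KCl, MgCl2, Tween 20, BSA; compound pin-delivered, 8-min ambient incubation, then luminescence read.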
ELG1 genotox: qHTS screen for small molecules that induce genotoxicity in human embryonic kidney (HEK293T) cells expressing luciferase-tagged ELG1. HEK293T ELG1-luciferase reporter, luminescence, 16 h. Potency, µM (doses to about 46 µM), hits mostly activators. 330,000 compounds, 1.3% hits; further: nearly all actives have a fitted effect of over 60% in size
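Quantitative HTS format in 1536-well plates. HEK293T ELG1-luciferase reporter cells receive test compound and are incubated 16 hr at 37 °C, 5% CO2; ONE-Glo added, 30 min room temperature, then luminescence read.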
Rab9 prom act: qHTS Assay for Rab9 Promoter Activators | Huh7 Rab9 promoter-luciferase reporter, luminescence, 24 h | Potency, µM (titrated, usually from 9.22 µM), most hits filed as activators | 320,000 compounds, 2.8% hits; further: nearly all actives have a fitted effect of over 60% in size
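Cell-based reporter: Huh7 stable for Rab9 promoter-driven luciferase, plated in reduced-serum medium with 10% FBS at 1500 cells/well, compound-treated 24 h at 37 °C, luminescence read after 10 min reagent.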
NPC1 promoter act: qHTS Assay for NPC1 Promoter Activators | Huh7 NPC1 promoter luciferase reporter, 24 h | 320,000 compounds, 2.4% hits | Potency, µM (top dose mostly 9.22 µM), hits mostly activators; further: nearly all actives have a fitted effect of over 60% in size
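Readout is luciferase luminescence, reflecting NPC1 promoter activation in stably transfected Huh7 cells after 24 h compound exposure at 37 °C in reduced-serum medium with 10% FBS.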
Large screens that a line does not name were inactive. The list is not random: actives were taken first. Their share in the collection is about 7.3%. The call rests on the fitted dose curve; in most records, active means well fitted curve in the direction sought with a large enough effect; inconclusive means small, poorly fitted or top-dose-only effect, or another doubt; inactive means no such curve, though single readings can be large; an effect the other way counts as inactive or inconclusive.

O=C(c1cc2c(s1)CCCC2)N1CCN(Cc2ccc3c(c2)OCO3)CC1	none
CCCCCC(=O)Nc1ccc2ccccc2c1	FLuc modulator 13µM, SMN2 splice enh inconclusive, ELG1 genotox inconclusive, Rab9 prom act inconclusive, NPC1 promoter act inconclusive
Brc1ccc(-c2cn3ccccc3n2)s1	FLuc modulator 0.757µM, SMN2 splice enh 7.08µM, KinaseGlo FLuc inconclusive, ELG1 genotox 0.651µM, Rab9 prom act 0.355µM, NPC1 promoter act 1µM
CCOC(=O)CNC(=O)CSc1nc(-c2ccc(C)cc2)ns1	FLuc modulator 12µM
Cc1cc(=O)[nH]c2nnc(SCC(=O)Nc3ccc(F)cc3F)n12	none (no result: SMN2 splice enh, KinaseGlo FLuc, ELG1 genotox, Rab9 prom act, NPC1 promoter act)
O=C(/C=C/c1ccc2c(c1)OCO2)c1ccco1	FLuc modulator 2.13µM, ELG1 genotox inconclusive, Rab9 prom act inconclusive
Cc1nc2c(-c3ccccc3)c(C)nn2c(C)c1CCC(=O)NC(C)c1ccccc1 (centres undefined)	none (no result: KinaseGlo FLuc, ELG1 genotox, Rab9 prom act, NPC1 promoter act)
Cn1nc(C(=O)NNC(=O)c2ccccc2F)c2ccccc2c1=O	none (no result: FLuc modulator, SMN2 splice enh, KinaseGlo FLuc, Rab9 prom act, NPC1 promoter act)
O=C(NC(=S)NCCc1ccccc1)c1ccco1	FLuc modulator inconclusive, Rab9 prom act inconclusive (no result: SMN2 splice enh, KinaseGlo FLuc)
COc1ccc(NC(=O)N(Cc2cc3ccc(OC)cc3[nH]c2=O)CC2CCCO2)cc1 (centres undefined)	FLuc modulator inconclusive
C/C(N)=C(/C#N)C(=O)COC(=O)CSc1ccccc1	none
CCc1ccc(-c2cc(C(=O)NCCCn3ccnc3)c3ccccc3n2)s1	FLuc modulator 4.8µM, ELG1 genotox inconclusive
COc1ccccc1NC(=O)Nc1ccc(C(=O)N2CCCCC2)cc1	FLuc modulator 3.01µM, ELG1 genotox 13µM, Rab9 prom act 0.891µM, NPC1 promoter act inconclusive (no result: SMN2 splice enh, KinaseGlo FLuc)
Cc1nn(-c2ccccc2)c(Cl)c1/C=N/Nc1ccc(Cl)c(C(=O)O)c1	FLuc modulator 0.601µM, SMN2 splice enh 0.447µM, ELG1 genotox 0.184µM, Rab9 prom act 0.0794µM, NPC1 promoter act 0.0891µM
COc1cc(/C=C/C(=O)Nc2ccccc2C(F)(F)F)cc(OC)c1OC	none
Nn1c(Nc2ccccc2)nc2ccccc21	FLuc modulator 10.7µM, SMN2 splice enh inconclusive, ELG1 genotox inconclusive, Rab9 prom act 3.98µM, NPC1 promoter act 2.82µM
O=C(Nc1ccc(-c2csc(Nc3ccc(Cl)cc3)n2)cc1)c1cc([N+](=O)[O-])cc(C(F)(F)F)c1	none (no result: SMN2 splice enh, KinaseGlo FLuc)
O=C(O)c1ccccc1C(=O)NCCCn1ccnc1	none (no result: SMN2 splice enh, KinaseGlo FLuc)
Cc1ccccc1C(=O)Nc1ccc2c(c1)OCO2	FLuc modulator 4.78µM, SMN2 splice enh 0.794µM, KinaseGlo FLuc inconclusive, ELG1 genotox 1.64µM, Rab9 prom act 0.447µM, NPC1 promoter act 0.447µM
CCOC(=O)c1c(C)[nH]c(C)c1S(=O)(=O)N1CCCC(C(=O)NCc2cccc(OC)c2)C1 (centres undefined)	none (no result: SMN2 splice enh, KinaseGlo FLuc, ELG1 genotox, Rab9 prom act, NPC1 promoter act)
CCN1C(=O)c2ccc(C(=O)Nc3ncc(C)s3)cc2C1=O	FLuc modulator 1.69µM, ELG1 genotox inconclusive, Rab9 prom act inconclusive
O=S(=O)(c1ccc2nc(-c3ccccc3)[nH]c2c1)N1CCN(c2ccc(Cl)cc2)CC1	none
Cc1cc(NC(=O)CSc2ncnc3c2cnn3-c2cccc(Cl)c2)no1	none
COc1ccccc1NC(=O)c1ccc2oc(=O)c(S(=O)(=O)c3ccccc3)cc2c1	none (no result: KinaseGlo FLuc, ELG1 genotox, Rab9 prom act, NPC1 promoter act)
Cc1noc(NS(=O)(=O)c2ccc(N/C=C/C(=O)c3ccc4c(c3)OCO4)cc2)c1C	FLuc modulator 11µM
O=C(N/N=C/c1cn(Cc2cccc(F)c2)c2ccccc12)c1cc(O)cc(O)c1	FLuc modulator 16.9µM (no result: SMN2 splice enh, KinaseGlo FLuc)
Cc1cc(C(=O)COC(=O)c2ccc([N+](=O)[O-])o2)c(C)n1CC1CCCO1 (centres undefined)	FLuc modulator 10.7µM
Nc1nncn1C(=O)CCCOc1ccc(Cl)cc1Cl	FLuc modulator 9.53µM
CCN(Cc1ccccc1)C(c1cc2ccc(C)cc2[nH]c1=O)c1nnnn1CCOC (centres undefined)	none
O=[N+]([O-])c1nn(-c2ccc3c(c2)OCCO3)n(O)c1=NCc1ccc(F)cc1	FLuc modulator 4.3µM, SMN2 splice enh 4µM, ELG1 genotox inconclusive, Rab9 prom act 3.5µM, NPC1 promoter act inconclusive
COc1ccc(-c2nnc(SCCOc3cccc(C)c3)n2N)cc1	none
CCC(C)(C)C1CCC2(CC1)NC(=O)N(CC(=O)N(C)CC(=O)Nc1ccccc1C(F)(F)F)C2=O (centres undefined)	FLuc modulator inconclusive, Rab9 prom act inconclusive (no result: SMN2 splice enh, KinaseGlo FLuc)
Cc1ccc2oc(C(=O)N(Cc3ccncc3)CC3CCCO3)c(C)c2c1 (centres undefined)	FLuc modulator 10.7µM, ELG1 genotox inconclusive, Rab9 prom act inconclusive, NPC1 promoter act inconclusive (no result: SMN2 splice enh, KinaseGlo FLuc)
CSC1=C(C#N)C(c2ccncc2)C(C(=O)Nc2ccccc2)=C(C)N1 (centres undefined)	none
Cc1nc(N)sc1-c1csc(Nc2ccc(Cl)cn2)n1	FLuc modulator 17µM
NC1=NC(=Nc2ccc(Cl)cc2)c2ccccc21	FLuc modulator 7.57µM
CCOc1ccc(-c2nnc(-c3ccco3)o2)cc1OCC	FLuc modulator inconclusive, ELG1 genotox inconclusive, Rab9 prom act inconclusive
CCCCc1c(O)nc2sc3cc(OC)ccc3n2c1=O	FLuc modulator 11µM, ELG1 genotox inconclusive
COC(=O)c1c(NC(=O)CN2CCCc3ccccc32)sc(C)c1C	none
CCSc1ncc(Cl)c(C(=O)Nc2ccccc2C)n1	none (no result: SMN2 splice enh, KinaseGlo FLuc)
Cn1cccc1C(=O)NC1CCCCCC1	FLuc modulator 16.9µM, ELG1 genotox inconclusive, Rab9 prom act 2.24µM, NPC1 promoter act inconclusive (no result: SMN2 splice enh, KinaseGlo FLuc)
COc1ccc(/C=C/c2nc3ccccc3c(=O)n2-c2cccc(C(=O)O)c2)cc1	FLuc modulator inconclusive (no result: SMN2 splice enh, KinaseGlo FLuc)

Compound activity as filed in PubChem.
